# Compound activity: PubChem, Johns Hopkins Ion Channel Center
# Most compounds without a hit are left out; they make up all but 1.6% or so of the library.
# KCNQ2 block: rat KCNQ2 potassium channel inhibitors, primary screen, cell-based, CHO-K1, FluxOR thallium flux, B-score | B-score at 10 µM | 20 min; active compounds read low | hit rate 1.1% among 310,000 | AID 2156, 2009;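 active = fluorescence ratio B-score at most minus 3 library SDs, with starting brightness B-score within 2 library SDs, cut at about -5.5 in these data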
# KCNQ2 enhance: potentiators of rat KCNQ2 potassium channel; CHO-K1 KCNQ2, FluxOR thallium flux fluorescence; active compounds read high; B-score at 10 µM; hit rate 0.54% among 310,000;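 active = fluorescence ratio B-score at least 3 SD of library B-scores, with initial fluorescence B-score within 3 of them, cut at about 5.3 in these data; same plate scores as AID 2156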;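 note: B-score of peak minus minimum over baseline fluorescence ratio after K+ and Tl+ stimulus; positive B-score means potentiation of KCNQ2 with more thallium influx and brighter signal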
# Numbers stand for hits; - = inactive; . = no result given; ! = not active in a repeat.
SMILES,KCNQ2 block,KCNQ2 enhance
Cc1cccc(C)c1NC(=O)c1c(-c2ccccc2)noc1C,-5.7,-
C=CCn1c(SCc2csc(C)n2)nc2sc3c(c2c1=O)CCCCC3,-8.1,-
N#Cc1ccc(CSc2nnc(COc3ccccc3)n2-c2ccccc2)cc1,-5.61,-
CCN(CC)C(=O)c1ccc2c(c1[N+](=O)[O-])C(=O)c1ccccc1C2=O,-,-
Cc1nnc(SCC(=O)Nc2ccccc2)c2ccccc12,-,.
COc1cccc(NC(=O)CC(=O)c2ccccc2)c1,-,.
COc1ccc(/C(N)=N/OC(=O)CCc2ccccc2)cc1OC,-,.
O=S(=O)(c1cccc(F)c1)N1CCc2sccc2C1c1ccc(OC(F)(F)F)cc1 (stereo not drawn),-5.88,-
Cc1cc(C)c2[nH]c(O)c(N=NC3=NC(=O)CS3)c2c1,-,-
N#Cc1ccc(CSc2nnc(-c3ccncc3)n2CCc2ccccc2)cc1,-,.
CS(=O)(=O)N1CCN(C(=O)Nc2ccccc2)CC1,-,-
Cc1c(O)cccc1C(=O)N[C@@H](CSc1ccccc1)[C@H](O)CN1C[C@H]2CCCC[C@H]2C[C@H]1C(=O)NC(C)(C)C,-5.7!,-
Cc1nccc(-c2cccc(NC(=O)c3ccccc3Cl)c2)n1,-,.
Cc1ccc(NC(=O)CSCC(=O)Nc2ccccc2C(=O)N2CCCCC2)cc1,-,-
O=C(N/N=C/c1ccccn1)c1cc(-c2ccc(Br)cc2)nc2ccccc12,-,-
COc1cc(-c2nnc(SC/C=C/c3ccccc3)n2N)cc(OC)c1OC,-5.9,-
CC(C)C(C)NC(=O)COC(=O)c1cc(S(=O)(=O)N(C)C)ccc1N1CCCC1 (stereo not drawn),-,.
COC(=O)CSc1nnc(CNc2ccc(Cl)cc2)n1Cc1ccccc1,-,.
COc1cc(C2Sc3ccccc3NC3=C2C(=O)OC3)cc(OC)c1OC (stereo not drawn),-,.
COc1ccc(CCC(=O)NCC23CC4CC(CC(C4)C2)C3)cc1,-,.
COc1cccc(/C=N/NC(=O)c2c(-c3ccccc3)noc2C)c1O,-,.
Cc1nc2c(-c3ccc(F)cc3)c(C)nn2c(C)c1CCC(=O)N1CCC(Cc2ccccc2)CC1,-6.06,-
CS(=O)(=O)N1CCN(c2ccc(NC(=S)NC(=O)c3cccs3)cc2)CC1,-,.
Cc1nn(Cc2ccccc2Cl)c(C)c1C(=O)NCC(c1cccs1)N1CCOCC1 (stereo not drawn),-,-
Cc1cccc(NC(=O)c2cnn(-c3ccccc3)c2C)c1C,-,.
SMILES,KCNQ2 block,KCNQ2 enhance
CCN(CC)CC(O)CN1C(=O)NC(C)(C)C1=O (stereo not drawn),-,.
CC1CCC(C(C)C)C2=C1C(C#N)(C#N)C(C#N)(C#N)C(c1ccccc1)N2 (stereo not drawn),-7.8,-
Cc1cc(C)c(NC(=O)c2ccccc2C(=O)c2ccccc2)c(C)c1,-,.
Cc1cc(CNC(=O)c2ccc3oc(C(C)C)nc3c2)nn1C,-,-
O=c1c2ccc(Cl)cc2[nH]c(=S)n1CCC1=CCCCC1,-,8.7
O=C(NCc1ccc(F)cc1)Nc1ccc(Cl)cc1,-,-
Cc1ccccc1OCC(=O)Nc1ccc2[nH]ncc2c1,-,-
O=C(Oc1ccccc1)c1cccc2cccc(C(=O)Oc3ccccc3)c12,-5.8,-
COC(=O)C(Cc1ccc(OC(=O)c2ccccc2Cl)cc1)N1Cc2ccccc2C1=O (stereo not drawn),-,.
Cc1cccc(OCc2nnc(SCC(=O)N3c4ccccc4CC3C)n2C)c1C (stereo not drawn),-6,-
CCN(CC(=O)Nc1ccc(NC(C)=O)cc1)C(=O)/C=C/c1ccc2c(c1)OCO2,-,.
COc1ccccc1NC(=O)/C(=C/c1cccc([N+](=O)[O-])c1)c1ccccc1,-6,-
Cc1cc(C)cc(OCC(=O)NN2Cc3ccccc3C2=N)c1,-,-
CCCCC(NC(=O)Cc1c(C)c2cc3c(-c4ccccc4)coc3c(C)c2oc1=O)C(=O)O (stereo not drawn),-,-
COc1ccc(S(=O)(=O)N(CC(=O)NC2CCCCC2)c2ccc(F)cc2)cc1,-,.
O=C(NNS(=O)(=O)c1ccc([N+](=O)[O-])cc1)C(=O)Nc1cccc(C(=O)O)c1,-,.
C[C@@H]1CC=C[C@H]2[C@H]1C(=O)N(Cc1ccccc1)[C@H]2c1ccc(-c2ccc(F)cc2)cc1F,-,.
CCOc1[nH]n(-c2ccccc2)c(=O)c1C=Nc1ccc(OC)cc1,-,-
COc1ccc(CNC(=O)c2ccc(Cn3cc(Cl)cn3)o2)cc1,-,.
CC(=O)c1cc2c(cc1NS(=O)(=O)c1ccccc1F)OCO2,-,.
COC(=O)C(Cc1ccc(OC(=O)c2ccccc2C)cc1)N1Cc2ccccc2C1=O (stereo not drawn),-5.86,-
Cc1ccc(CNC(=O)CS(=O)(=O)c2cn(CC(=O)N3CCOCC3)c3ccccc23)cc1,-,.
Cc1ccc(CNC2CCCCC2)s1,-,.
Cc1ccc(N(CC(=O)Nc2ccccc2-c2ccccc2)S(=O)(=O)c2ccccc2)cc1,-6.2,-
C=CCn1c(SCC(=O)NCCO)nc2sc(C)c(C)c2c1=O,-,.
SMILES,KCNQ2 block,KCNQ2 enhance
Cc1cccc(-c2cc(C(=O)NCc3ccccn3)c3ccccc3n2)c1,-,.
CCN(Cc1ccccc1)S(=O)(=O)c1cc(C(=O)NC2CCCCCC2)ccc1OC,-6.78,-
Cc1sc(NC(=O)c2ccco2)c(C(c2cccnc2)N2CCN(CCO)CC2)c1C (stereo not drawn),-,-
Cc1ccccc1OC(=O)n1c(=S)oc2cc(Cl)ccc21,-,6.92
CCCCNC(=O)c1onc(CSc2cc(C)cc(C)c2)c1C(=O)O,-,-
O=C(COn1nnc2ccc(Cl)cc21)Nc1ccc(F)cc1,-,.
Cc1ccc(NC(=O)c2sc(Cl)nc2-c2ccccc2)cc1,-,.
COc1ccccc1OCC(=O)Nc1cccc(N(C)S(C)(=O)=O)c1,-,.
COc1cc(C=O)ccc1OCC(=O)Nc1cccc(S(=O)(=O)N(C)c2ccccc2)c1,-8.3,-
O=S(=O)(Cc1nnnn1-c1ccccc1)c1ccc(F)cc1,-,-
CN1CCN(c2ccc(Cl)cc2NC(=O)/C=C/c2cccc(F)c2)CC1,-6.5,-
Cc1cc(OC(F)F)ccc1NC(=O)Nc1ccc([N+](=O)[O-])cc1,-,.
O=C(c1ccc(COc2ccccc2Cl)o1)N1CCN(c2ccccc2)CC1,-6,-
O=[N+]([O-])c1ccc(Nc2ccccc2F)nc1,-,5.35
Cc1cc(C)c(S(=O)(=O)NCc2ccccn2)cc1C,-,.
Cc1cc(C)cc(NC(=O)c2cccn2-c2ncc(C(F)(F)F)cc2Cl)c1,-7.2,-
O=C(NS(=O)(=O)Oc1cccc(Cl)c1Cl)OC[C@@H]1CCCN2CCCCC12 (stereo partly drawn),-,.
Cc1ccc2oc(C(=O)N(C)Cc3ccc(C)o3)c(C)c2c1,-7.9,-
O=C(NN1C(=O)/C(=C/c2ccc(O)cc2)SC1=S)c1ccccc1O,-6,-
